This is an account of results in the supplement of paper PMC8975748.

Assay [1] deals with Saccharomyces cerevisiae BY4741 SeMeCo community. As to the kind of experiment: mean cell size (pixel area) (pixels); higher = larger cells. As to conditions: 10 µM; 24 h; SM minimal medium. The procedure, abridged: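 In this assay, mean cell pixel area per well was obtained from automated confocal images of paraformaldehyde-fixed yeast analysed in Harmony. The cells were a Saccharomyces cerevisiae BY4741 community with four plasmids, each complementing one auxotrophy and carrying a fluorescent marker, grown for 24 h in SM medium with drug at a final 10 µM in 384-well plates. Values are averaged across 3 replicates. Same SeMeCo high-content imaging drug screen: Selleck FDA-approved drugs at 10 µM, 24 h in SM medium, 384-well plates, 3 replicates.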

The test system is the same in assay [2]. The assay is described as follows: z-score of prototroph abundance vs DMSO median; higher = larger share of this subpopulation than in DMSO controls. As to conditions: 10 µM; 24 h; SM minimal medium; subpopulation (auxotrophy): Prototroph. The procedure, abridged:
(§1)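 Four plasmids, each restoring a single auxotrophy and encoding a distinct fluorescent protein, were carried by a Saccharomyces cerevisiae BY4741 community. After overnight growth to OD600 1.0 and dilution to 0.3, 70 µl per well was grown for 24 h in minimal SM medium on 384-well plates acoustically predosed with library drugs at 10 µM final. Following paraformaldehyde fixation, automated confocal microscopy was used, with single-auxotroph fluorescent strains defining thresholds and autofluorescence correction. Subpopulation abundance was then scored as a z-score against the vehicle-well median.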

Assay [3] shares this test system. The assay is described as follows: z-score of subpopulation abundance vs DMSO median, subpopulation auxotrophic for L; higher = larger share of this subpopulation than in DMSO controls. To be noted: 10 µM; 24 h; SM minimal medium; subpopulation (auxotrophy): L. Summed up:
as §1

The test system is the same in assay [4]. As to the kind of experiment: z-score of subpopulation abundance vs DMSO median, subpopulation auxotrophic for U; higher = larger share of this subpopulation than in DMSO controls. As to conditions: 10 µM; 24 h; SM minimal medium; subpopulation (auxotrophy): U. The procedure, abridged:
as §1

Assay [5] has the same test system. The assay is described as follows: z-score of subpopulation abundance vs DMSO median, subpopulation auxotrophic for H; higher = larger share of this subpopulation than in DMSO controls. As to conditions: 10 µM; 24 h; SM minimal medium; subpopulation (auxotrophy): H. Summed up:
as §1

Assay [6] has the same test system. The assay is described as follows: z-score of subpopulation abundance vs DMSO median, subpopulation auxotrophic for LU; higher = larger share of this subpopulation than in DMSO controls. To be noted: 10 µM; 24 h; SM minimal medium; subpopulation (auxotrophy): LU. Summed up:
as §1

Assay [7] shares this test system. As to the kind of experiment: z-score of subpopulation abundance vs DMSO median, subpopulation auxotrophic for LM; higher = larger share of this subpopulation than in DMSO controls. As to conditions: 10 µM; 24 h; SM minimal medium; subpopulation (auxotrophy): LM. Summed up: as §1
Assay [8] has the same test system. The assay is described as follows: z-score of subpopulation abundance vs DMSO median, subpopulation auxotrophic for HU; higher = larger share of this subpopulation than in DMSO controls. As to conditions: 10 µM; 24 h; SM minimal medium; subpopulation (auxotrophy): HU. Summed up:
as §1

Assay [9] shares this test system. As to the kind of experiment: z-score of subpopulation abundance vs DMSO median, subpopulation auxotrophic for UM; higher = larger share of this subpopulation than in DMSO controls. As to conditions: 10 µM; 24 h; SM minimal medium; subpopulation (auxotrophy): UM. The procedure, abridged:
as §1

For assay [10] the test system is unchanged. As to the kind of experiment: z-score of subpopulation abundance vs DMSO median, subpopulation auxotrophic for HL; higher = larger share of this subpopulation than in DMSO controls. To be noted: 10 µM; 24 h; SM minimal medium; subpopulation (auxotrophy): HL. Summed up: as §1
The test system is the same in assay [11]. As to the kind of experiment: z-score of subpopulation abundance vs DMSO median, subpopulation auxotrophic for HLM; higher = larger share of this subpopulation than in DMSO controls. To be noted: 10 µM; 24 h; SM minimal medium; subpopulation (auxotrophy): HLM. Summed up: as §1
For assay [12] the test system is unchanged. The assay is described as follows: z-score of subpopulation abundance vs DMSO median, subpopulation auxotrophic for HUM; higher = larger share of this subpopulation than in DMSO controls. As to conditions: 10 µM; 24 h; SM minimal medium; subpopulation (auxotrophy): HUM. Summed up:
as §1

The test system is the same in assay [13]. The assay is described as follows: z-score of subpopulation abundance vs DMSO median, subpopulation auxotrophic for LUM; higher = larger share of this subpopulation than in DMSO controls. As to conditions: 10 µM; 24 h; SM minimal medium; subpopulation (auxotrophy): LUM. Summed up: as §1
For assay [14] the test system is unchanged. The assay is described as follows: z-score of subpopulation abundance vs DMSO median, subpopulation auxotrophic for HM; higher = larger share of this subpopulation than in DMSO controls. As to conditions: 10 µM; 24 h; SM minimal medium; subpopulation (auxotrophy): HM. The procedure, abridged:
as §1

Assay [15] shares this test system. The assay is described as follows: z-score of subpopulation abundance vs DMSO median, subpopulation auxotrophic for HLUM; higher = larger share of this subpopulation than in DMSO controls. To be noted: 10 µM; 24 h; SM minimal medium; subpopulation (auxotrophy): HLUM. Summed up: as §1

Structures can show the parent of a compound that is named as a salt. ± gives the standard deviation of the averaged measurements.

Turning to `CC[C@H]1OC(=O)[C@H](C)[C@@H](O[C@H]2C[C@@](C)(OC)[C@@H](O)[C@H](C)O2)[C@H](C)[C@@H](O[C@@H]2O[C@H](C)C[C@H](N(C)C)[C@H]2O)[C@](C)(O)C[C@@H](C)C(=O)[C@H](C)[C@@H](O)[C@]1(C)O` [Erythromycin thiocyanate], in assay [1], the mean cell size stood at 12.1 ± 0.14. Besides, the “z-score of prototroph abundance” value in [2] came to 0.64. The “z-score of subpopulation abundance” value in [3] is -0.64; in [4], 0.41; in assay [5] it was -1.72; in [6], -0.22; in assay [7] it was 0.36; in assay [8], -0.7. The “z-score of subpopulation abundance” value in [9] is 0.06; in assay [10], -0.71; in [11], -0.68; in assay [12], -0.41; in [13], -0.09.

With `CS(=O)(=O)c1ccc(C2=C(c3ccccc3)C(=O)OC2)cc1` [Rofecoxib], the mean cell size in [1] is 12.3 ± 0.16. In addition, in [2], the “z-score of prototroph abundance” value is -0.48. Further, the “z-score of subpopulation abundance” value in assay [4] is -0.52; in assay [5] it was 0.29; in assay [6], 0.3; in [7], 1.55; in assay [14], 1.11; in [8], 0.01. The “z-score of subpopulation abundance” value in assay [9] was 0.95; in [10] it was 0.69; in assay [11] it was 1.01; in assay [12], 0.77; in assay [13] it was 1.28.

Consider `CN(C)[C@@H]1C(O)=C(C(N)=O)C(=O)[C@@]2(O)C(O)=C3C(=O)c4c(O)cccc4[C@@](C)(O)[C@H]3[C@H](O)[C@@H]12` [Oxytetracycline (Terramycin)], for which, in assay [1], the mean cell size worked out at 12.87 ± 0.067.

As to `CN(C)c1cc(NC(=O)CNC(C)(C)C)c(O)c2c1C[C@H]1C[C@H]3[C@H](N(C)C)C(O)=C(C(N)=O)C(=O)[C@@]3(O)C(O)=C1C2=O` [Tigecycline], in assay [1], the mean cell size was 12.8 ± 0.2.

The molecule `CN(C)[C@@H]1C(O)=C(C(N)=O)C(=O)[C@@]2(O)C(O)=C3C(=O)c4c(O)ccc(Cl)c4[C@@](C)(O)[C@H]3C[C@@H]12` [Chlortetracycline HCl] registered a mean cell size in assay [1] of 12.4 ± 0.2.

Turning to `CN(C)[C@@H]1C(O)=C(C(N)=O)C(=O)[C@@]2(O)C(O)=C3C(=O)c4c(O)cccc4[C@@](C)(O)[C@H]3C[C@@H]12` [Tetracycline HCl], the mean cell size in assay [1] was found to be 12.3 ± 0.19.

`CCCN[C@H]1CCc2nc(N)sc2C1` [Pramipexole 2HCl Monohydrate]: the “z-score of prototroph abundance” value in assay [2] was found to be 0.72. Also, the “z-score of subpopulation abundance” value in assay [3] was -0.36; in [4], -0.54; in assay [7] it was -1.2; in [14], -0.39; in [8], -0.19; in assay [9] it was -0.95. Also, the entries for the “z-score of subpopulation abundance” value in assay [10], in assay [12] and in [15] were -0.02, -0.88 and -0.69, respectively.

On to `CC(C)(C)[C@H]1CC[C@H](CC2=C(O)C(=O)c3ccccc3C2=O)CC1` [Buparvaquone], for which, in assay [1], the mean cell size worked out at 12.1 ± 0.18.

`Cc1c(C)c2c(c(C)c1O)CC[C@@](C)(CCC[C@H](C)CCC[C@H](C)CCCC(C)C)O2` [Vitamin E] yielded a mean cell size in assay [1] of 12.2 ± 0.22.

In assay [1], `Cn1c(=O)c2c(ncn2CC2OCCO2)n(C)c1=O` [Doxofylline] returned a mean cell size of 12.2 ± 0.51. In addition, the “z-score of prototroph abundance” value in assay [2] was found to be 0.31. For the same molecule, the “z-score of subpopulation abundance” value in assay [3] was 0.55; in [4], -0.22; in [5] it was -0.27; in assay [14] it was -0.89; in [8] it was -0.64; in assay [9], -0.67. Further, the “z-score of subpopulation abundance” value in assay [10] was 0.28; in assay [11], -0.9; in assay [12], -0.34; in [15], -0.8.

In the case of `CC(C)CCCCC(=O)N[C@@H](CCN)C(=O)N[C@H](C(=O)N[C@@H](CCN)C(=O)N[C@H]1CCNC(=O)[C@H]([C@@H](C)O)NC(=O)[C@H](CCN)NC(=O)[C@H](CCN)NC(=O)[C@H](CC(C)C)NC(=O)[C@@H](Cc2ccccc2)NC(=O)[C@H](CCN)NC1=O)[C@@H](C)O` [Polymyxin B sulphate], the mean cell size in assay [1] worked out at 11.1 ± 0.33.
